HIF-2a block: HIF-2a reporter inhibitors, primary screen, luminescence, 786-0 RCC cells; actives 0.72% (n = 360,000); inhibition, % at 18.8 µM; 786-0 RCC cells HIF-2a reporter, luciferase luminescence, overnight;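 active means inhibition of the luminescence signal of 40% or more relative to plate controls, in a single-dose primary screen at 18.75 µM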
Mdm2-MdmX inh: inhibitors of human Mdm2-MdmX association, primary screen, cell-based, luminescence, split luciferase, SaOS-2, uHTS | SaOS-2 split-luciferase Mdm2/MdmX complementation | inhibition, % at 8 µM | actives 3% (n = 330,000);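 active means inhibition of at least 50% at 8 µM in the primary screen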
Target sequence (O15151 whole entry, looked up): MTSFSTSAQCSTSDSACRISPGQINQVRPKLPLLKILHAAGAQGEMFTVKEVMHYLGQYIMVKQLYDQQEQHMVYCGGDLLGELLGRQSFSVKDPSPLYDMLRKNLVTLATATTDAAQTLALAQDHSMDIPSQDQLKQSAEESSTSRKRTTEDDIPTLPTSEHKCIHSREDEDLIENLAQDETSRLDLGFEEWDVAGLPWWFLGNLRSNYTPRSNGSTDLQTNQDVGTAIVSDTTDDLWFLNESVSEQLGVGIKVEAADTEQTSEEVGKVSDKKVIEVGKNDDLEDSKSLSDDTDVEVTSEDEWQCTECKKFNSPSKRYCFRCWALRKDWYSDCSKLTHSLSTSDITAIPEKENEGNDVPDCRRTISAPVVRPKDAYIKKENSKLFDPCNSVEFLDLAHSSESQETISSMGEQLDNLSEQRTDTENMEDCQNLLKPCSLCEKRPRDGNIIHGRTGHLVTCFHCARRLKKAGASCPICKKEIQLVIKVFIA
Target sequence (Q00987 whole entry, looked up): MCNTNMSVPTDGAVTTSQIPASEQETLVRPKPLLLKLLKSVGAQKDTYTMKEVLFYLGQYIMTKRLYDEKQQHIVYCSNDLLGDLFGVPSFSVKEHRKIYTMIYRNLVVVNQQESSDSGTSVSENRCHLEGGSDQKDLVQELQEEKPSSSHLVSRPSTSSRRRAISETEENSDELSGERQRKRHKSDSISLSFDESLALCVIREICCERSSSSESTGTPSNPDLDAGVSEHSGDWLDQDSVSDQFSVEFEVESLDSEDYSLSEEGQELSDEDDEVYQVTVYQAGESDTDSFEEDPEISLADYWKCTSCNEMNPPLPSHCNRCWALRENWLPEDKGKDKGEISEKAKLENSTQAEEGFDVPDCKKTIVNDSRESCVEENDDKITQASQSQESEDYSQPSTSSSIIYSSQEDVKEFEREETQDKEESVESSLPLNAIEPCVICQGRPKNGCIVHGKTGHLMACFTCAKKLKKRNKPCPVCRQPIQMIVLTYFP
Peg3 promoter: Peg3 promoter-driven luciferase inhibitors, primary screen, cell-based, HeLa, luciferase luminescence; AID 588405, 2011; inhibition, % at 20 µM; HeLa PEG-Prom luciferase reporter, overnight; actives 1.7% (n = 360,000);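 active means inhibition of at least 50% at 20 µM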
KKLEB tox: cytotoxicity in KKLEB CF airway cells, primary screen, cytotoxicity control for CF NF-kB inhibitor project, cell-based, uHTS, fluorescence assay plates | activity change (cytotoxicity), % at 5 µM | actives 0.36% (n = 360,000) | KKLEB CF airway cells viability, ATPlite luminescence, overnight; stronger effect = lower value; cells stimulated with P. aeruginosa culture filtrate;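 active means corrected activity change at or below -50% at 5 µM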
CF NFkB inh: inhibitors of PAF-induced NF-kB signaling, primary screen, cell-based, GFP fluorescence, uHTS; inhibition, % at 5 µM; actives 0.86% (n = 360,000); KKLEB NF-kB-GFP reporter, GFP fluorescence overnight;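 active means at least 50% inhibition at 5 µM, scaled per plate between neutral and stimulator controls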;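 further: PAF is a Pseudomonas aeruginosa culture filtrate used as stimulus; plate controls were PAF-stimulated DMSO wells for no effect and unstimulated DMSO wells for full effect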
ABHD5-PLIN5 inh: ABHD5-PLIN5 interaction inhibitors, primary screen, cell lysate, split luciferase complementation, luminescence. Split G. princeps luciferase complementation, 4 h. inhibition, % at 4 µM. actives 0.78% (n = 360,000). AID 602281, 2012;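 active means inhibition above the mean inhibition across every tested compound plus 3 SD, cut at about 22% in these data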;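 further: 0% = DMSO only wells and the 100% control is not disclosed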
Mdm2-MdmX conf: Mdm2-MdmX complex disruptors, retested hits, confirmation, luminescence, single concentration; shares compounds with Mdm2-MdmX inh; Mdm2-MdmX binding, luminescent assay; inhibition, % at 8 µM; actives 55% (n = 10,000); AID 489028, 2010; in the data active means inhibition above about 40%
FLuc counter: full-length luciferase signal inhibition, confirmation, counter-screen for Mdm2/MdmX interaction inhibitor project, cell-based, single concentration, SaOS-2 | AID 504607, 2011 | inhibition, % at 8 µM | actives 77% (n = 6,200) | shares compounds with Mdm2-MdmX inh | SaOS-2 full-length luciferase counterscreen, luminescence;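 active means mean inhibition at 8 µM reaching about 37%, which flags the compound as non-specific, limit read from the data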;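 further: p53-null SaOS-2 cells with luciferase driven by a doxycycline-inducible promoter; compound on cells about two nights before reading with doxycycline added after day one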
The depositor's hits bear a star; . = not tested or not shown. Shown are actives, neighbours in structure and some others; about 4.6% of the full set was active somewhere.

SMILES	HIF-2a block	Mdm2-MdmX inh	Peg3 promoter	KKLEB tox	CF NFkB inh	ABHD5-PLIN5 inh	Mdm2-MdmX conf	others
COc1ccc(S(=O)(=O)N(C)CC(=O)NCCCn2ccnc2)cc1Cl	8.6	19.0	21.9	7.0	4.7	7.2	.
Cc1c(C(=O)NCCCN2CCCCC2)oc2ccc3c(c12)C(O)CC1(CCCCC1)O3 (configuration not stated)	5.2	76.3*	43.3	7.7	-7.7	4.3	30.2	FLuc counter=55.2*
Cc1cc(OCc2nc(-c3ccc(NC(=O)c4cccnc4)cc3)no2)ccc1Cl	0.1	62.4*	10.9	-16.4	2.1	1.6	11.3
COC(=O)c1ccc(C(=O)NC2CCCc3c2cnn3-c2cc(F)cc(F)c2)nc1 (configuration not stated)	-41.0	57.8*	0.8	-9.0	17.3	0.2	50.0*	FLuc counter=57.1*
CCc1nc2ccc(C(=O)NCc3cccs3)cn2c1N(CCC(C)C)CCN(C)C	3.6	.	-0.7	26.2	-38.1	15.3	.
CN(C)Cc1ccc(-c2nc3cccc4c3n2CCNC4=O)cc1	-4.8	57.7*	57.6*	5.4	14.5	3.5	33.5	FLuc counter=70.5*
COc1cc(C(=O)NC(=S)NNC(=O)c2ccc3c(c2)OCO3)cc(OC)c1OC	12.8	11.0	19.1	7.0	-3.0	-7.9	.
NC(=O)c1ccccc1NC(=O)C(c1ccccc1)c1ccccc1	5.6	8.9	22.1	7.4	19.2	-0.4	.
CCOC(=O)Cn1c(-c2nonc2NC(=O)c2ccccc2F)nc2ccccc21	-14.9	91.0*	9.4	-8.7	-8.3	-5.0	93.4*	FLuc counter=34.7
COc1ccc(S(=O)(=O)N2CCCCCC2)cc1C(=O)N(C)Cc1ccc(OC)c(OC)c1OC	8.2	25.8	3.2	0.8	-7.2	4.8	.
Cc1ccsc1C(=O)N1CCCC(CCC(=O)N2CCN(c3ccccn3)CC2)C1 (configuration not stated)	13.9	-5.1	8.7	2.8	6.0	5.8	.
OCC[C@H]1C[C@@H](O)[C@H](O)[C@]2(OCCc3ccccc32)O1	5.4	-15.4	7.6	0.0	-2.8	-12.1	.
Cc1cnn(-c2cc(N/N=C/c3cccc(F)c3)ncn2)c1	-24.8	75.1*	-25.4	4.2	7.9	4.7	25.6
COc1ccc(OC)c(NC(=O)C2CCC(CNc3c(N4CCC(C)CC4)c(=O)c3=O)CC2)c1 (configuration not stated)	-13.5	51.7*	-0.9	-16.2	-3.2	3.8	29.2
CCOC(=O)c1[nH]c2ccc(F)cc2c1NC(=O)CN1CCN(C/C=C/c2ccccc2)CC1	17.5	56.6*	65.1*	-14.4	2.7	11.5	21.8
COc1ccc(CCN2C(=O)CSC2=S)cc1OC	61.0*	84.9*	59.6*	-10.9	16.2	-2.3	84.5*	FLuc counter=40.4*
O=C(COC(=O)c1ccc2c(c1)C(=O)N(Cc1ccco1)C2=O)NCC(F)(F)F	4.8	1.3	4.0	-2.6	2.4	-5.6	.
CC(C)N(Cc1ccccc1)C(=O)COC(=O)c1cnc(Cl)c(Cl)c1	23.0	63.4*	82.9*	-11.9	-5.7	1.6	8.9
CN(C)CCN(C(=O)CCS(=O)(=O)c1ccccc1)c1nc2cc3c(cc2s1)OCO3	-20.9	-4.8	-32.7	-5.2	15.5	5.8	.
Cc1ccc(/C(N)=N/OC(=O)C23CC4CC(CC(C4)C2)C3)cc1	-131.6	20.4	-150.3	-5.2	0.2	-4.8	.
FC(F)(F)Sc1ccc(NC(=S)NCc2ccccc2)cc1	-51.2	79.0*	2.3	-27.6	46.0	-12.3	-1.9
Cn1cnc2c1c(=O)n(Cc1ccc(Cl)cc1Cl)c(=O)n2C	21.6	3.7	13.0	-15.2	8.8	5.2	.
O=C(CCN1C(=O)c2ccccc2C1=O)c1ccccc1	-76.6	.	-78.7	-9.4	-5.0	-2.9	.
CC1(C(=O)NC2CCCCCC2)CCN1C(=O)C1(c2ccccc2)CC1 (configuration not stated)	16.2	.	8.9	-3.2	-0.1	-5.2	.
O=C(NC(=S)NCC1CCCO1)c1ccc(Br)o1 (configuration not stated)	-130.3	-16.2	-115.4	8.3	11.4	3.1	.
SMILES	HIF-2a block	Mdm2-MdmX inh	Peg3 promoter	KKLEB tox	CF NFkB inh	ABHD5-PLIN5 inh	Mdm2-MdmX conf	others
COc1cccc(CSc2nc3ccccc3cc2C=O)c1	-22.7	68.1*	7.9	10.4	42.1	2.4	64.3*	FLuc counter=60.8*
O=C1c2ccccc2C(=O)N1c1nccs1	4.7	.	6.9	4.8	-12.7	7.5	.
COc1cc2c(cc1OC)C(c1ccc(-c3cc(Cl)ccc3Cl)o1)=NCC2	21.7	7.8	48.5	-17.3	16.5	6.0	.
CN(c1ccccc1C(=O)NCc1ccccc1Cl)S(=O)(=O)c1ccccc1	15.8	-4.0	16.5	-9.1	-5.9	6.4	.
COc1ccc(-c2c(C)nn3c(N4CCN(Cc5ccccc5)CC4)cc(C)nc23)cc1OC	10.2	50.4*	22.7	-5.8	-27.4	-5.7	8.8
O=C(NCCc1c[nH]c2ccccc12)C(=O)NCC1OCCN1S(=O)(=O)c1ccc(Cl)cc1 (configuration not stated)	16.7	51.0*	-6.2	11.3	0.3	3.2	48.6*	FLuc counter=37.0*
CCOC(=O)c1c(C)[nH]c(C(=O)CSc2nnnn2-c2ccc(C)cc2)c1C	-7.0	65.9*	15.8	4.3	1.9	-7.7	7.8
O=C(CCC(=O)N1CCCC1)N1CCCC1	3.0	6.5	25.4	15.8	-10.2	-2.3	.
COc1ccc(N(CC(=O)NC2CCCC2)C(=O)Cn2nnc(-c3ccc(F)cc3)n2)cc1	11.6	22.0	19.5	12.9	-9.7	-9.5	.
COc1ccc(OC)c(/C=C2\SC(=S)N(Cc3cccnc3)C2=O)c1	7.6	72.9*	49.2	-13.9	-20.5	1.5	43.5*	FLuc counter=49.2*
